Data from the supplement of paper PMC8269313.
Counter-ions that a name gives are not always drawn.

Tested on: 4T1
Experiment: % inhibition of 4T1 cell number vs DMSO control; higher = stronger growth inhibition
Conditions: 1 µM, 3 days
In short: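 4T1-H2B-GFP mouse breast cancer cells (3000 per well, 2% FBS medium) were seeded in 96-well imaging plates on plastic, denuded lung or mCAF1 fibroblast-derived matrix, Matrigel (15 μg/mL) or 0.2% gelatin; edge wells were left unused. After 16 h, kinase inhibitors were added at 1 μM final for 3 days. Plates were formalin-fixed, DAPI-stained and imaged on an INCell Analyzer 2200, and GFP-positive nuclei were counted. Percent inhibition of cell number was calculated relative to DMSO control.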

[1] = substrate: lung fibroblast-derived matrix
[2] = substrate: mCAF1 fibroblast-derived matrix

Compound: CNCCNS(=O)(=O)c1cccc2cnccc12 [H-8, Dihydrochloride]
- % inhibition of 4T1 cell number (substrate: Matrigel): -17.7%
- % inhibition of 4T1 cell number (substrate: gelatin): 25.7%
- % inhibition of 4T1 cell number [1]: -6.96%
- % inhibition of 4T1 cell number [2]: 30.5%
- % inhibition of 4T1 cell number (substrate: plastic): -63%

Compound: Cc1cc(C=C2C(=O)C=CC2=O)cc(C)c1O
- % inhibition of 4T1 cell number (substrate: Matrigel): 32.9%
- % inhibition of 4T1 cell number (substrate: gelatin): 68.1%
- % inhibition of 4T1 cell number [1]: 10.9%
- % inhibition of 4T1 cell number [2]: -26.2%
- % inhibition of 4T1 cell number (substrate: plastic): 32.3%

Compound: CCCOc1ccc(/C=C2/SC(=O)NC2=O)cc1 [PIM1/2 Kinase Inhibitor VI]
- % inhibition of 4T1 cell number (substrate: Matrigel): 16.2%
- % inhibition of 4T1 cell number (substrate: gelatin): 22.9%
- % inhibition of 4T1 cell number [1]: 2.3%
- % inhibition of 4T1 cell number [2]: -16.9%
- % inhibition of 4T1 cell number (substrate: plastic): -1.33%

Compound: Cn1nc2c3c(cccc31)C(=O)c1ccccc1-2 [JNK Inhibitor, Negative Control]
- % inhibition of 4T1 cell number (substrate: Matrigel): -37.2%
- % inhibition of 4T1 cell number (substrate: gelatin): -36.9%
- % inhibition of 4T1 cell number [1]: 0.304%
- % inhibition of 4T1 cell number [2]: 24.3%
- % inhibition of 4T1 cell number (substrate: plastic): -59.1%

Compound: c1ccc(-c2n[nH]c3c2oc2ccccc23)cc1
- % inhibition of 4T1 cell number (substrate: Matrigel): -3.87%
- % inhibition of 4T1 cell number (substrate: gelatin): -77.4%
- % inhibition of 4T1 cell number [1]: -1.95%
- % inhibition of 4T1 cell number [2]: -3.97%
- % inhibition of 4T1 cell number (substrate: plastic): -64.2%

Compound: Cc1ccc(S(=O)(=O)/C=C/C#N)cc1
- % inhibition of 4T1 cell number (substrate: Matrigel): 18.5%
- % inhibition of 4T1 cell number (substrate: gelatin): 38.2%
- % inhibition of 4T1 cell number [1]: -8.23%
- % inhibition of 4T1 cell number [2]: -0.662%
- % inhibition of 4T1 cell number (substrate: plastic): 5.77%

Compound: COc1ccc2nc3n[nH]c(C)c3c(NCCOCCO)c2c1
- % inhibition of 4T1 cell number (substrate: Matrigel): 28.3%
- % inhibition of 4T1 cell number (substrate: gelatin): 44.2%
- % inhibition of 4T1 cell number [1]: 1.01%
- % inhibition of 4T1 cell number [2]: -1.22%
- % inhibition of 4T1 cell number (substrate: plastic): 23.2%

Compound: COc1cc2ncnc(N3CCN(C(=O)Nc4ccc(Oc5ccccc5)cc4)CC3)c2cc1OC [PDGF Receptor Tyrosine Kinase Inhibitor III]
- % inhibition of 4T1 cell number (substrate: Matrigel): -4.76%
- % inhibition of 4T1 cell number (substrate: gelatin): -15.1%
- % inhibition of 4T1 cell number [1]: -1.37%
- % inhibition of 4T1 cell number [2]: 49.3%
- % inhibition of 4T1 cell number (substrate: plastic): -34.7%

Compound: CN(C)CCCn1cc(C2=C(c3c[nH]c4ccccc34)C(=O)NC2=O)c2ccccc21 [Bisindolylmaleimide I]
- % inhibition of 4T1 cell number (substrate: Matrigel): 46.6%
- % inhibition of 4T1 cell number (substrate: gelatin): 41.5%
- % inhibition of 4T1 cell number [1]: -13.3%
- % inhibition of 4T1 cell number [2]: 13.1%
- % inhibition of 4T1 cell number (substrate: plastic): 57.2%

Compound: Brc1c(Br)c(Br)c2n[nH]nc2c1Br [Casein Kinase II Inhibitor I]
- % inhibition of 4T1 cell number (substrate: Matrigel): 49.8%
- % inhibition of 4T1 cell number (substrate: gelatin): 40.2%
- % inhibition of 4T1 cell number [1]: 1.56%
- % inhibition of 4T1 cell number [2]: -30.6%
- % inhibition of 4T1 cell number (substrate: plastic): 39.4%

Compound: O=C1Nc2ccc(Cl)cc2/C1=C/c1cc(Cl)c(O)c(Cl)c1 [PKR Inhibitor, Negative Control]
- % inhibition of 4T1 cell number (substrate: Matrigel): -11.8%
- % inhibition of 4T1 cell number (substrate: gelatin): -80.4%
- % inhibition of 4T1 cell number [1]: 86.7%
- % inhibition of 4T1 cell number [2]: 8.78%
- % inhibition of 4T1 cell number (substrate: plastic): -63.2%

Compound: CO[C@H]1C[C@@H]2CC[C@@H](C)[C@@](O)(O2)C(=O)C(=O)N2CCCC[C@H]2C(=O)O[C@H]([C@H](C)C[C@@H]2CC[C@@H](O)[C@H](OC)C2)CC(=O)[C@H](C)/C=C(\C)[C@@H](O)[C@@H](OC)C(=O)[C@H](C)C[C@H](C)/C=C/C=C/C=C/1C [Rapamycin]
- % inhibition of 4T1 cell number (substrate: Matrigel): -18.4%
- % inhibition of 4T1 cell number (substrate: gelatin): -32%
- % inhibition of 4T1 cell number [1]: -0.258%
- % inhibition of 4T1 cell number [2]: 23.7%
- % inhibition of 4T1 cell number (substrate: plastic): -50.8%

Compound: O=S(=O)(c1cccc2cnccc12)N1CCCNCC1 [HA 1077, Dihydrochloride]
- % inhibition of 4T1 cell number (substrate: Matrigel): 25.3%
- % inhibition of 4T1 cell number (substrate: gelatin): 21.7%
- % inhibition of 4T1 cell number [1]: -23.5%
- % inhibition of 4T1 cell number [2]: 4.22%
- % inhibition of 4T1 cell number (substrate: plastic): 21.9%

Compound: COc1ccc(CNc2nc(N(CCO)CCO)nc3c2ncn3C(C)C)cc1 [Cdk2 Inhibitor III]
- % inhibition of 4T1 cell number (substrate: Matrigel): -37%
- % inhibition of 4T1 cell number (substrate: gelatin): 15.9%
- % inhibition of 4T1 cell number [1]: 6.49%
- % inhibition of 4T1 cell number [2]: 22%
- % inhibition of 4T1 cell number (substrate: plastic): -27.8%

Compound: O=C(Nc1cc(Cl)cc2c1[nH]c1cnccc12)c1cccnc1 [IKK Inhibitor X]
- % inhibition of 4T1 cell number (substrate: Matrigel): 42.5%
- % inhibition of 4T1 cell number (substrate: gelatin): 25.8%
- % inhibition of 4T1 cell number [1]: -6.01%
- % inhibition of 4T1 cell number [2]: -10%
- % inhibition of 4T1 cell number (substrate: plastic): 57.7%

Compound: CN(C)S(=O)(=O)c1ccc2c(c1)/C(=C/c1cc3c([nH]1)CCCC3)C(=O)N2
- % inhibition of 4T1 cell number (substrate: Matrigel): -10.2%
- % inhibition of 4T1 cell number (substrate: gelatin): 2.33%
- % inhibition of 4T1 cell number [1]: -16.4%
- % inhibition of 4T1 cell number [2]: -22.1%
- % inhibition of 4T1 cell number (substrate: plastic): -51.8%

Compound: Nc1ncnc2c1c(I)cn2[C@@H]1O[C@H](CO)[C@@H](O)[C@H]1O [5-Iodotubercidin]
- % inhibition of 4T1 cell number (substrate: Matrigel): 15.7%
- % inhibition of 4T1 cell number (substrate: gelatin): 59.3%
- % inhibition of 4T1 cell number [1]: 7.74%
- % inhibition of 4T1 cell number [2]: 34.1%
- % inhibition of 4T1 cell number (substrate: plastic): 24.1%

Compound: Cc1nc2cc3nc(-c4cccs4)cnc3cc2n1C
- % inhibition of 4T1 cell number (substrate: Matrigel): 47.1%
- % inhibition of 4T1 cell number (substrate: gelatin): -31.4%
- % inhibition of 4T1 cell number [1]: -7.74%
- % inhibition of 4T1 cell number [2]: -22.1%
- % inhibition of 4T1 cell number (substrate: plastic): 37.6%

Compound: COc1ccc(CNC(=O)Nc2ncc([N+](=O)[O-])s2)cc1 [GSK-3b Inhibitor VIII]
- % inhibition of 4T1 cell number (substrate: Matrigel): -53.9%
- % inhibition of 4T1 cell number (substrate: gelatin): 19.6%
- % inhibition of 4T1 cell number [1]: 27.8%
- % inhibition of 4T1 cell number [2]: 24.4%
- % inhibition of 4T1 cell number (substrate: plastic): -62.1%

Compound: CC[C@H](CO)Nc1nc(NCc2ccccc2)c2ncn(C(C)C)c2n1 [Roscovitine]
- % inhibition of 4T1 cell number (substrate: Matrigel): -1.22%
- % inhibition of 4T1 cell number (substrate: gelatin): 53.1%
- % inhibition of 4T1 cell number [1]: -2.74%
- % inhibition of 4T1 cell number [2]: 3.56%
- % inhibition of 4T1 cell number (substrate: plastic): -18.8%

Compound: COc1cc2ncnc(Nc3ccc(NC(=O)c4ccccc4)cc3)c2cc1OC [Aurora Kinase Inhibitor II]
- % inhibition of 4T1 cell number (substrate: Matrigel): 50.4%
- % inhibition of 4T1 cell number (substrate: gelatin): 37.2%
- % inhibition of 4T1 cell number [1]: -20.1%
- % inhibition of 4T1 cell number [2]: -30.6%
- % inhibition of 4T1 cell number (substrate: plastic): 35.8%

Compound: Nc1ccc(-c2cccc3c(=O)cc(N4CCOCC4)oc23)cc1
- % inhibition of 4T1 cell number (substrate: Matrigel): -40.7%
- % inhibition of 4T1 cell number (substrate: gelatin): -16.5%
- % inhibition of 4T1 cell number [1]: -12%
- % inhibition of 4T1 cell number [2]: 28.6%
- % inhibition of 4T1 cell number (substrate: plastic): -60.7%

Compound: O=C1Cc2c([nH]c3ccc([N+](=O)[O-])cc23)-c2ccccc2N1 [Alsterpaullone]
- % inhibition of 4T1 cell number (substrate: Matrigel): 61.5%
- % inhibition of 4T1 cell number (substrate: gelatin): 45.2%
- % inhibition of 4T1 cell number [1]: -3.92%
- % inhibition of 4T1 cell number [2]: -0.808%
- % inhibition of 4T1 cell number (substrate: plastic): 56.1%
